40 compounds from PubChem BioAssay (Tox21) can be followed below.

The structures appear in SMILES notation. Inconclusive results are not listed. The source made the active and inactive calls. Calls come from the whole dose curve; as a rule, active = well fitted inhibition curve with a large enough effect in the repeat runs; inconclusive = weak or mixed curves; inactive = no such curve, though single readings can be large or run the other way.
% is set by controls: 0 for no effect and ±100 for the full control effect; potency is the fitted concentration of half-maximal effect.

Sequence of Estrogen receptor (Homo sapiens) (P03372 whole entry, looked up): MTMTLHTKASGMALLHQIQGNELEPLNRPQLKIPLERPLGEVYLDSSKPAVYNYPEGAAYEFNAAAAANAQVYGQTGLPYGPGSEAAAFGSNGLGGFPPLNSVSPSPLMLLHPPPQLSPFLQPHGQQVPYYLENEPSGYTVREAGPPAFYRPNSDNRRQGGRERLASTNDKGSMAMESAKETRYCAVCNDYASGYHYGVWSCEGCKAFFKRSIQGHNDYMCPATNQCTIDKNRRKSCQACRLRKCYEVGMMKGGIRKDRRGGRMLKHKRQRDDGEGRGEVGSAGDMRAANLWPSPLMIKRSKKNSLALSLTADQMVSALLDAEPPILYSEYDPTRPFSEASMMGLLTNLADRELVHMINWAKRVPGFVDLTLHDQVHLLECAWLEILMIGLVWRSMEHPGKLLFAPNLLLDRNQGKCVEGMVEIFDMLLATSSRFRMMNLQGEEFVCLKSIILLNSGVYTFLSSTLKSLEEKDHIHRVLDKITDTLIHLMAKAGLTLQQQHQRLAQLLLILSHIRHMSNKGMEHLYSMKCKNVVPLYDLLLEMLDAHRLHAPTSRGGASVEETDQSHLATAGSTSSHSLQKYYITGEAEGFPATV

The assay concerns the target Estrogen receptor (Homo sapiens) (UniProt P03372). Briefly: qHTS assay to identify small molecule antagonists of the estrogen receptor alpha (ER-alpha) signaling pathway using the BG1 cell line in the presence of 0.1 nM 17-beta-estradiol (AID 1259244). Note: nearly all actives have a fitted effect of over 50% in size. Conditions: VM7Luc4E2 (BG1) ERE-luciferase, antagonist mode, 0.1 nM E2, 22 h; series mostly up to 92.4 µM; activity change, negative = inhibition: at the top concentration. From the text: National Center for Advancing Translational Sciences [NCATS]
NIH Chemical Genomics Center [NCGC]
U.S. Environmental Protection Agency [EPA]
National Institutes of Environmental Health Sciences [NIEHS]
National Toxicology Program [NTP]
U.S. Food and Drug Administration [FDA]
Estrogen receptor (ER), a member of the nuclear hormone receptor plays an important role in development, metabolic homeostasis and reproduction. Two subtypes of ER, ER-alpha and ER-beta, have similar expression patterns with some uniqueness in both types. Endocrine disrupting chemicals (EDCs) and their interactions with steroid hormone receptors like ER causes disruption of normal endocrine function. Therefore, it is important to understand the effect of environmental chemicals in ER signaling pathway. For identifying ER antagonists, VM7Luc4E2 cell line was used to screen against Tox21 compound libraries.
VM7Luc4E2 cell line (provided by Denison MS, University of California) endogenously express full-length ER-alpha and is stably transfected with a plasmid containing four estrogen responsive elements (ERE) upstream of a luciferase reporter gene. The current screening for identification of ER-alpha inhibitors against Tox21 compound libraries used lower concentration (0.1 nM) of 17beta-Estradiol as a stimulator.
Tox21 Assay Protocol Summary:
VM7Luc4E2 cells were cultured in phenol red free assay medium containing 10% charcoal stripped FBS for 5 days prior to the assay. The cells were dispensed at 4,000 cells/well in 4 uL of assay medium into white wall/solid-bottom 1536-well plates (Corning Life Sciences, Corning, NY) using a Multidrop Combi (ThermoFisher Scientific, Waltham, MA) dispenser. After the assay plates were incubated at 37C and 5% CO2 for 24 hr, 23 nL of compounds dissolved in DMSO, positive controls or DMSO only was transferred to the assay plates by a Pintool station (Kalypsys, San Diego, CA). The transfer of compounds was followed by the addition of 1 uL of 0.1 nM (final concentration) agonist (17beta-Estradiol)/assay medium using a Flying Reagent Dispenser (FRD, Aurora Discovery, San Diego, CA). The plates were incubated at 37C and 5% CO2 for 22 hr. For luciferase reporter gene assay, 4 uL of ONE-Glo reagent (Promega Corporation, Madison, WI) was added to each well using the FRD and after 30 min incubation at room temperature luminescence intensity was measured using ViewLux plate reader (PerkinElmer, Shelton, CT).
(In general: In qHTS, concentration-response curves come from the screen itself.)
Regarding `NC(=O)NS(=O)(=O)c1ccc(Cl)cc1`, the “activity change, negative = inhibition” value is 1.05% [at 42.5 µM] (inactive). `COC(=O)N[C@H](C(=O)N[C@@H](Cc1ccccc1)[C@@H](O)CN(Cc1ccc(-c2ccccn2)cc1)NC(=O)[C@@H](NC(=O)OC)C(C)(C)C)C(C)(C)C`: the “activity change, negative = inhibition” value was -17% [at 42.5 µM] (inactive). Turning to `COC(=O)C(C)O` (stereo not given), the “activity change, negative = inhibition” value was 20% (inactive).

As for `CCN(CCCc1ccccc1)CCCc1ccccc1`, the “activity change, negative = inhibition” value is 0.916% [at 42.5 µM] (inactive). Still for that read-out and setting: with `CCCc1c2oc(C(=O)O)cc(=O)c2cc2c(=O)cc(C(=O)O)n(CC)c12` the figure was 1.44% [at 42.5 µM] (inactive); with `O=C(CC(=O)C(F)(F)F)c1ccccc1`, 33.6% (inactive).

In the case of `COc1ccc(Nc2ccc(OC)cc2)cc1`, the “activity change, negative = inhibition” value is 26.8% (inactive). `Cc1nc(N)nc(N)c1-c1ccc(Cl)c(Cl)c1`: the Potency was 13.3 µM (active).

For `Cc1cc(NS(=O)(=O)c2ccc(N)cc2)nc(C)n1`, the “activity change, negative = inhibition” value is -21% [at 42.5 µM] (inactive). As to `O=C(O)c1ccccc1Nc1cc(Cl)ccc1C(=O)O`, the activity change, negative = inhibition was -11% [at 19 µM] (inactive). On the same count and under the same terms, with `O=C1CCCc2ccccc21` the figure was -14.6% (inactive).

On to `CCCNC(C)(C)COC(=O)c1ccccc1`, for which the “activity change, negative = inhibition” value is -4.1% [at 42.5 µM] (inactive). With `CN1CCN(C2=Nc3ccccc3Oc3ccc(Cl)cc32)CC1`, the “activity change, negative = inhibition” value is -17.5% [at 42.5 µM] (inactive).

For `CCOC(=O)C1CC(=O)C(=C(O)C2CC2)C(=O)C1` (stereo not given), the “activity change, negative = inhibition” value was 5.15% (inactive). `CCCC(CCC)(C(=O)OCC)C(=O)OCC`: the “activity change, negative = inhibition” value was 3.41% [at 42.5 µM] (inactive).

As for `CCCCCCn1c(=O)c2c(ncn2C)n(C)c1=O`, the “activity change, negative = inhibition” value is -6.19% [at 42.5 µM] (inactive).

`CNCCC(Oc1ccccc1OC)c1ccccc1` (stereo not given): the “activity change, negative = inhibition” value was -0.866% [at 42.5 µM] (inactive). Turning to `Cc1cc2c(s1)Nc1ccccc1N=C2N1CCN(C)CC1`, the “activity change, negative = inhibition” value was -7.98% [at 42.5 µM] (inactive). Turning to `CCOC(=O)[C@H](CCc1ccccc1)N[C@@H](C)C(=O)N1Cc2cc(OC)c(OC)cc2C[C@H]1C(=O)O`, the “activity change, negative = inhibition” value is -0.0762% [at 42.5 µM] (inactive).

In the case of `CCCCCCOc1ccc(N)cc1`, the “activity change, negative = inhibition” value is 48.8% (inactive). `CCOC(=O)c1cc(=O)c2c(OCC(COc3cccc4oc(C(=O)OCC)cc(=O)c34)OC(=O)[C@@H](N)CCCCN)cccc2o1`: the “activity change, negative = inhibition” value is 7.71% [at 42.5 µM] (inactive).

Turning to `CC(C)OC(C)C`, the “activity change, negative = inhibition” value is -2.94% (inactive). Turning to `NCCCN1CCN(CCCN)CC1`, the “activity change, negative = inhibition” value is -0.917% (inactive). `Oc1ccccc1F`: the “activity change, negative = inhibition” value was -13% (inactive). The same measure, in the same setting: with `CC(=O)OC1C2(C)CCC(C2)C1(C)C` (stereo not given) the figure was 0.547% (inactive).

Take `N#CSCC(=O)O`: the “activity change, negative = inhibition” value was 1.49% [at 42.5 µM] (inactive). Consider `Cc1c[nH]c(=S)[nH]c1=O`, for which the “activity change, negative = inhibition” value is -25.1% (inactive). Consider `CCCCCCC`, for which the “activity change, negative = inhibition” value was 5.12% (inactive).

In the case of `CCc1cc(Cl)c(OC)c(C(=O)NC[C@@H]2CCCN2CC)c1O`, the “activity change, negative = inhibition” value was -5.7% [at 42.5 µM] (inactive). As to `ICCc1ccccc1`, the Potency was 67.2 µM (active).

As to `O=C1C=CC(=O)O1`, the “activity change, negative = inhibition” value is 3.09% (inactive).

With `COc1ccccc1OCC(O)COC(N)=O` (stereo not given), the “activity change, negative = inhibition” value is -2.36% [at 42.5 µM] (inactive). With `CCCCN1C[C@H](O)[C@@H](O)[C@H](O)[C@H]1CO`, the “activity change, negative = inhibition” value is -0.622% [at 42.5 µM] (inactive).

Regarding `O=C(Cl)c1cccc([N+](=O)[O-])c1`, the “activity change, negative = inhibition” value was 2.98% (inactive). `CCOc1ccccc1N`: the Potency is 30.4 µM (active). Turning to `FC(F)(F)C(Cl)(Cl)Cl`, the “activity change, negative = inhibition” value was 17.8% (inactive). As to `CCCOCCC`, the “activity change, negative = inhibition” value is 2.25% (inactive). Still for that read-out and setting: with `CCCCCOc1ccc(C2SC(=O)NC2=O)cc1OCC` (stereo not given) the figure was 1.73% [at 42.5 µM] (inactive); with `CCCCC(=O)O[C@]1(C(=O)CO)[C@H](C)C[C@H]2[C@@H]3CCC4=CC(=O)C=C[C@]4(C)[C@@]3(F)[C@@H](O)C[C@@]21C`, 15.3% [at 42.5 µM] (inactive). On to `COc1nc(C)nc(NC(=O)NS(=O)(=O)c2ccccc2OCCCl)n1`, for which the “activity change, negative = inhibition” value was 2.04% (inactive).
